Targets with a hit are over-represented here; the source holds about 8,800 in all. About 0.5% of all pairs of compound and target were hits. Values without a mark were called inactive.
Tests used:
Experiment in all cases: log2 fold change, soluble protein after heating vs DMSO (PISA); higher = thermal stabilisation; K562 lysate, 10 uM; active = over 0.2 and 3.5 SD of the protein, either way, in both replicates (recomputed)
erlotinib = compound: C#Cc1cccc(Nc2ncnc3cc(OCCOC)c(OCCOC)cc23)c1 [erlotinib]
Procedure, shortened: (§1)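 Quantification was by TMTpro 16plex LC-MS/MS with equalised channel sums, applied to the supernatant after 21,000xg for 90 min. Samples were crude K562 extract at 1 mg/mL protein in PBS pH 7.4 with 1 mM MgCl2, treated with 10 μM compound for 30 min, heated for 3 min across 48°C-58°C, pooled and brought to 0.5% NP-40 at 4°C. Values are log-two fold changes in thermal stability relative to solvent controls, from duplicates.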

[1] = compound: C/C(=N\NC(=O)C1=CC(=CC=C1)S(=O)(=O)N2CCOCC2)/C3=C(C=CC(=C3)Cl)O
Procedure, shortened: as §1

[2] = compound: C1=CC(=CC=C1C2=NC3=C(N2)C=C(C=C3)C(=O)N)OC4=CC=C(C=C4)Cl
Procedure, shortened: as §1

[3] = compound: C1=CC2=C(C=CC(=C2)/C=C\3/C(=O)NC(=NCC4=CC=CS4)S3)N=C1
Procedure, shortened: as §1

[4] = compound: C1=CC2=NC=CN=C2C=C1/C=C/3\C(=O)NC(=O)S3
Procedure, shortened: as §1

[5] = compound: C1=CC=C(C=C1)C2=NC(=C(N2)C3=CC=NC=C3)C4=CC(=C(C=C4)Cl)O
Procedure, shortened: as §1

[6] = compound: C1=CC=C2C(=C1)C3=NNC4=CC=CC(=C43)C2=O
Procedure, shortened: as §1

[7] = compound: C1CCN(C1)C(=O)NC2=CC=CC(=C2)NC3=NC=C(C(=N3)NCCC4=CN=CN4)Br
Procedure, shortened: as §1

[8] = compound: C1CN(CCC1(CC2=CC=C(C=C2)Cl)N)C3=NC=NC4=C3C=CN4
Procedure, shortened: as §1

IRAK-1-4 Inhibitor I = compound: C1COCCN1CCN2C3=CC=CC=C3N=C2NC(=O)C4=CC(=CC=C4)[N+](=O)[O-] [IRAK-1-4 Inhibitor I]
Procedure, shortened: as §1

ibrutinib = compound: C=CC(=O)N1CCC[C@@H](n2nc(-c3ccc(Oc4ccccc4)cc3)c3c(N)ncnc32)C1 [ibrutinib]
Procedure, shortened: as §1

[9] = compound: CC(=O)c1cnc2ccc(-c3cc(Cl)c(O)c(Cl)c3)nc2c1N[C@H]1CC[C@H](CN(C)C)CC1
Procedure, shortened: as §1

ralimetinib = compound: CC(C)(C)Cn1c(N)nc2ccc(-c3[nH]c(C(C)(C)C)nc3-c3ccc(F)cc3)nc21 [ralimetinib]
Procedure, shortened: as §1

[10] = compound: CC(C)(O)CC(=O)NCCn1ccc2ncnc(Nc3ccc(Oc4cccc(C(F)(F)F)c4)c(Cl)c3)c21
Procedure, shortened: as §1

[11] = compound: CC(C)C1=C2N=C(C=C(N2N=C1)NCC3=CC=CC=C3)NCCCCCCN
Procedure, shortened: as §1

[12] = compound: CC1=C(C(CC(=O)N1)C2=CC=C(C=C2)C(F)(F)F)C(=O)NC3=C(C=C4C(=C3)C=NN4)F
Procedure, shortened: as §1

[13] = compound: CC1=C(C2=C(C=C1)C(=O)C3=CC=CC=C3N2CCCN)C
Procedure, shortened: as §1

[14] = compound: CC1=C(C=C(C=C1)NC(=O)C2=CC(=CC=C2)C(C)(C)C#N)NC3=CC4=C(C=C3)N=CN(C4=O)C
Procedure, shortened: as §1

[15] = compound: CC1=C(C=C(C=C1)NC(=O)C2=CC(=CC=C2)N(C)C)NC(=O)C3=CC=C(C=C3)O
Procedure, shortened: as §1

[16] = compound: CC1=CC=C(C=C1)SC2=C3C=C(SC3=CN=C2)C(=O)N
Procedure, shortened: as §1

UniProt P51159, sequence (P51159 whole entry, looked up): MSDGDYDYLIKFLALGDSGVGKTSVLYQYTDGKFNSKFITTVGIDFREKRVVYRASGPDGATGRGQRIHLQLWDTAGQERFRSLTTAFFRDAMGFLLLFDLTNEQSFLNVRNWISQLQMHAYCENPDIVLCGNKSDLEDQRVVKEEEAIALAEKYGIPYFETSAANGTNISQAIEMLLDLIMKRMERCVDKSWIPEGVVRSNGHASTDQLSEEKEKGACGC
UniProt P58004, sequence (P58004 whole entry, looked up): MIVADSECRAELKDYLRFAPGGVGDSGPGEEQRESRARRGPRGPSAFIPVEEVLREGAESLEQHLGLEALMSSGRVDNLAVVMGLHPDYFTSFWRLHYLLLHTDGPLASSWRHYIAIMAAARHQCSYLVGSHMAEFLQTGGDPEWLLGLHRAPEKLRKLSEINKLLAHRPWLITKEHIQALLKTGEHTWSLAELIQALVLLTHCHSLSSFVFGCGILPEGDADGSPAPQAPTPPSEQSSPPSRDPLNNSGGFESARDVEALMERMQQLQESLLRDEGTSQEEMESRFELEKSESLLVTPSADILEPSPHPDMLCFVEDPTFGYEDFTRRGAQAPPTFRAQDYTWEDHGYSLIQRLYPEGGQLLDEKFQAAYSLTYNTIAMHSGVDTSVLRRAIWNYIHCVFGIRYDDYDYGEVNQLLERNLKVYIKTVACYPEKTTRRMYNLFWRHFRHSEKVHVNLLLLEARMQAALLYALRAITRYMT
UniProt Q9BRS2, sequence (Q9BRS2 whole entry, looked up): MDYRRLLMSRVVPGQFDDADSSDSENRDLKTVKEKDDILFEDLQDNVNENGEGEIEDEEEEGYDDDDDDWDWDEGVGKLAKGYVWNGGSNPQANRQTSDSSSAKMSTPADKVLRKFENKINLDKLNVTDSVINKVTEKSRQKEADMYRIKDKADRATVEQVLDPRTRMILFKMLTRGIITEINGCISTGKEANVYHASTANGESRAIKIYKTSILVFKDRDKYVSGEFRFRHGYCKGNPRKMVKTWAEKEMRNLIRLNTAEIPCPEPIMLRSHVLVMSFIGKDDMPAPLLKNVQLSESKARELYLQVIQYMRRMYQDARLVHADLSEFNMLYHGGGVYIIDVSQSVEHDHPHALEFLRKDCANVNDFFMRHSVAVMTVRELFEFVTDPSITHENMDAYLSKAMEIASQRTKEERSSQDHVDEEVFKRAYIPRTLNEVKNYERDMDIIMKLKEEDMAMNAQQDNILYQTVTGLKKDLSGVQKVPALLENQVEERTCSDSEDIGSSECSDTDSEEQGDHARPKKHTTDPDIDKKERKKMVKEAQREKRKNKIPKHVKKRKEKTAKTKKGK
UniProt Q9UQR0, sequence (Q9UQR0 whole entry, looked up): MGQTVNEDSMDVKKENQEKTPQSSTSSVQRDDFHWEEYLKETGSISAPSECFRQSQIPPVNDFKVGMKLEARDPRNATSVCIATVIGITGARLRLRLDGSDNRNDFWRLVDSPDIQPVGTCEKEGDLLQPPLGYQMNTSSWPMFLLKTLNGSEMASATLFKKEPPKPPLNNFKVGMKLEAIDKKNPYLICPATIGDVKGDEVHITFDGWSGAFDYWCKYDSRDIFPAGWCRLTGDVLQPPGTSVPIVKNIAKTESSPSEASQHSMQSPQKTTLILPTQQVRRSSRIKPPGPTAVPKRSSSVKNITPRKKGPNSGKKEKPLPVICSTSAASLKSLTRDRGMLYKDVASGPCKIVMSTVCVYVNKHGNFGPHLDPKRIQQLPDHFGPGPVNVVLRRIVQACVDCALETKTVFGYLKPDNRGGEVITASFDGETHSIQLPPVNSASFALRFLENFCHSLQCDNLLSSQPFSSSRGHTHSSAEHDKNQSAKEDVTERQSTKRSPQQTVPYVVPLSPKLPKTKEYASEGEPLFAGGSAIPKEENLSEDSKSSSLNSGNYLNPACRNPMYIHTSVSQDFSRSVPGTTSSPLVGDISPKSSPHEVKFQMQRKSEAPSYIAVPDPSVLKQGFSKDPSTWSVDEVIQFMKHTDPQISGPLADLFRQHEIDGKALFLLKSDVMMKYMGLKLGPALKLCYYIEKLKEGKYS
UniProt Q9H1K0, sequence (Q9H1K0 whole entry, looked up): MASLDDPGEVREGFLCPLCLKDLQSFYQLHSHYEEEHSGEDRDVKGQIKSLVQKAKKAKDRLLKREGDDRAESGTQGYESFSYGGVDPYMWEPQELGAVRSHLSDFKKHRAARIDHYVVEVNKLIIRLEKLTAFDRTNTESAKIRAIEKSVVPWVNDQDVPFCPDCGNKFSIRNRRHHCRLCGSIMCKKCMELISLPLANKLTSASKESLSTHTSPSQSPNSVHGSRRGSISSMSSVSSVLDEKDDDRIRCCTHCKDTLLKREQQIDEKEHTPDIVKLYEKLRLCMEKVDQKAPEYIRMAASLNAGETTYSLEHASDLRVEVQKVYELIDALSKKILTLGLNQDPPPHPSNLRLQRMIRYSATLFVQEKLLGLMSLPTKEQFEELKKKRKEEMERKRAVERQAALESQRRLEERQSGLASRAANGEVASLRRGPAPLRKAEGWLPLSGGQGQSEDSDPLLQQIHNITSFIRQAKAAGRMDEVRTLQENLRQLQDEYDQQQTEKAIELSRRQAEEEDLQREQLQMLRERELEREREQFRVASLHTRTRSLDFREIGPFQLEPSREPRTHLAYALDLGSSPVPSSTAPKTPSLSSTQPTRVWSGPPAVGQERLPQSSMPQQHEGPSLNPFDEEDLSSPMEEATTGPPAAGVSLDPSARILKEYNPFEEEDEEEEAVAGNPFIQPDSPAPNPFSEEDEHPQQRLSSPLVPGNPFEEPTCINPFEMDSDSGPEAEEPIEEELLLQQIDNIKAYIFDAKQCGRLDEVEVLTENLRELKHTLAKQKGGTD
UniProt P54136, sequence (P54136 whole entry, looked up): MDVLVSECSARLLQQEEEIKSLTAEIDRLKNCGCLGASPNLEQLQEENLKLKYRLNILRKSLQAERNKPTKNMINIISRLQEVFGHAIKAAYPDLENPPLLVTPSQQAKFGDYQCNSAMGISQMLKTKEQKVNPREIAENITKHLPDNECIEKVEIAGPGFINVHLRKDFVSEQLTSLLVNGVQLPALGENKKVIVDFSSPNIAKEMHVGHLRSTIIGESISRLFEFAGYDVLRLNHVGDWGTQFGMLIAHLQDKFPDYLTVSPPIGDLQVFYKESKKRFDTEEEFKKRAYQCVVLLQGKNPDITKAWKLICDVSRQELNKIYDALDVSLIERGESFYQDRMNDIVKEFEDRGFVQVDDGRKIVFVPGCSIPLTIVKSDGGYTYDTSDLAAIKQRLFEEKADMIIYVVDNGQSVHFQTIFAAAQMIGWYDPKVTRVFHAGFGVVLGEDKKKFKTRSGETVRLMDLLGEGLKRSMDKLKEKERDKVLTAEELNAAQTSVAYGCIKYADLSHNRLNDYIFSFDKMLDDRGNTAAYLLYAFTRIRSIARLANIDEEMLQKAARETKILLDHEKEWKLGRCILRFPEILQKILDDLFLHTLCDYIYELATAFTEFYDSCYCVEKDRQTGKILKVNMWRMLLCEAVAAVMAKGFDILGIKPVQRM
UniProt O43819, sequence (O43819 whole entry, looked up): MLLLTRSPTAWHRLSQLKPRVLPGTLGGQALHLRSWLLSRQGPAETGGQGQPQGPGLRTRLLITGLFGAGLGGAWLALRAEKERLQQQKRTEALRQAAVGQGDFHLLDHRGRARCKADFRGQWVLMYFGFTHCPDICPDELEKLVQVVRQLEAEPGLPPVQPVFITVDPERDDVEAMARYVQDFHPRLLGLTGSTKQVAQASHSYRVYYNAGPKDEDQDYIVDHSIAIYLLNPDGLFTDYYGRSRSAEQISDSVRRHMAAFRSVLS
UniProt Q9BTD8, sequence (Q9BTD8 whole entry, looked up): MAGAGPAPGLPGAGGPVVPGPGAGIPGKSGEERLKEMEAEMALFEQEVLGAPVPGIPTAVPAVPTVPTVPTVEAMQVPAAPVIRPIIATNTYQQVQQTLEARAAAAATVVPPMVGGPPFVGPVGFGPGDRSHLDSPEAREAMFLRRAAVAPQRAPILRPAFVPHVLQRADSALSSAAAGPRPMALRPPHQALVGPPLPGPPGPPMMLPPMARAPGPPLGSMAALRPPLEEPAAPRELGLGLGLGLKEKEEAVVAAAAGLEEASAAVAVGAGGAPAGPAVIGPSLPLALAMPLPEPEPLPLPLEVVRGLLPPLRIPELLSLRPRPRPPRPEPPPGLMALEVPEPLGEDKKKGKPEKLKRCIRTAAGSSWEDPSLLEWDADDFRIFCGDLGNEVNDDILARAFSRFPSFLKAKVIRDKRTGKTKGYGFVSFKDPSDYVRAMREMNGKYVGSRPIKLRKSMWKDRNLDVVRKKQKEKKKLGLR
UniProt Q05823, sequence (Q05823 whole entry, looked up): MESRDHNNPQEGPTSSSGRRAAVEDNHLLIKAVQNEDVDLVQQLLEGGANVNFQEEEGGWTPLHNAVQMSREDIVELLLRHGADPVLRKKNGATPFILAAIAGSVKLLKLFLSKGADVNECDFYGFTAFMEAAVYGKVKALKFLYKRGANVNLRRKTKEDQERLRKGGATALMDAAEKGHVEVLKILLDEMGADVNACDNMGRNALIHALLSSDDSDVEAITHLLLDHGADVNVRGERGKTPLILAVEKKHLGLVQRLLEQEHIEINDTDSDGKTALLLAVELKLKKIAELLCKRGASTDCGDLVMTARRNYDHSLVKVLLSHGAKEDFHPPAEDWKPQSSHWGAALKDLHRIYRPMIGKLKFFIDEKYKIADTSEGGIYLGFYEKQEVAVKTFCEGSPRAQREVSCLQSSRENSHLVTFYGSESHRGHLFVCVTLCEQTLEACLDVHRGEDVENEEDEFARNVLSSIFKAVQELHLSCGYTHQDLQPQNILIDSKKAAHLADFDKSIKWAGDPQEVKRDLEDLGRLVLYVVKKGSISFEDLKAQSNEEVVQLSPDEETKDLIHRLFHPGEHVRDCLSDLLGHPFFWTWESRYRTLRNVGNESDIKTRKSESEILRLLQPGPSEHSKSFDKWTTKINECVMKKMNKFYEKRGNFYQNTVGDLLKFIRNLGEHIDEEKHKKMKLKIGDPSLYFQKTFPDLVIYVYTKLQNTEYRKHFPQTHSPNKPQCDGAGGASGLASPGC

Row | Target | log2 fold change (erlotinib) | log2 fold change [1] | log2 fold change [2] | log2 fold change [3] | log2 fold change [4] | log2 fold change [5] | log2 fold change [6] | log2 fold change [7] | log2 fold change [8] | log2 fold change (IRAK-1-4 Inhibitor I) | log2 fold change (ibrutinib) | log2 fold change [9] | log2 fold change (ralimetinib) | log2 fold change [10] | log2 fold change [11] | log2 fold change [12] | log2 fold change [13] | log2 fold change [14] | log2 fold change [15] | log2 fold change [16]
1 | RIOK1 (UniProt Q9BRS2) | -0.033 | -0.029 | 0.034 | 0.209 | 0.393 (active) | 0.128 | 0.4 (active) | -0.024 | 0.028 | -0.02 | 0.006 | 0.251 | 0.002 | -0.003 | -0.005 | 0.004 | -0.009 | 0.015 | -0.009 | 0.249
2 | RBSN (UniProt Q9H1K0) | -0.067 | -0.215 | 0.004 | -0.014 | -0.004 | 0.005 | 0.043 | 0.015 | 0.063 | 0.025 | 0.018 | 0.043 | -0.014 | -0.007 | 0.043 | 0.025 | -0.032 | 0.044 | 0.003 | 0.035
3 | SESN2 (UniProt P58004) | 0.043 | 0.102 | -0.007 | -0.017 | 0.023 | -0.037 | -0.07 | 0.051 | -0.014 | -0.048 | -0.001 | -0.038 | 0.018 | 0.007 | 0.019 | -0.051 | -0.064 | 0.008 | 0.078 | 0.205
4 | RBM42 (UniProt Q9BTD8) | -0.034 | -0.161 | 0.073 | -0.062 | -0.018 | -0.009 | -0.05 | -0.017 | -0.014 | 0.049 | 0.071 | 0.02 | -0.011 | -0.007 | 0.081 | 0.025 | 0.04 | -0.028 | -0.005 | 0.069
5 | RALGAPB (UniProt Q86X10) | 0.024 | -0.047 | 0.051 | 0.018 | 0 | -0.038 | -0.074 | -0.008 | 0.049 | 0.033 | 0.066 | -0.002 | 0.033 | -0.038 | 0.003 | -0.048 | 0.029 | 0.065 | 0.032 | 0.01
6 | SCML2 (UniProt Q9UQR0) | 0.021 | 0.038 | 0.019 | 0.068 | -0.046 | 0 | -0.028 | -0.003 | 0.043 | -0.01 | -0.011 | 0.028 | 0.004 | 0.034 | -0.011 | 0.011 | -0.012 | -0.015 | -0.006 | 0.109
7 | RDH10 (UniProt Q8IZV5) | 0.043 | 0.001 | -0.019 | 0.087 | -0.028 | -0.022 | -0.013 | 0.024 | -0.023 | 0.001 | 0.016 | -0.015 | 0.04 | -0.013 | 0.03 | -0.007 | -0.033 | -0.045 | -0.034 | -0.016
8 | SCO2 (UniProt O43819) | 0.055 | -0.09 | 0.057 | 0.023 | -0.017 | 0.085 | 0.035 | 0.014 | 0.041 | -0.015 | -0.021 | -0.065 | -0.02 | -0.142 | 0 | -0.258 | -0.009 | 0.017 | 0.01 | -0.117
9 | R3HCC1 (UniProt Q9Y3T6) | -0.015 | -0.118 | 0.055 | 0.074 | -0.086 | 0.071 | -0.008 | 0.006 | -0.016 | -0.044 | 0.02 | 0.058 | 0.016 | -0.028 | -0.045 | 0.022 | -0.061 | 0.017 | -0.001 | 0.025
10 | RANBP2 (UniProt P49792) | 0.017 | 0.014 | -0.004 | -0.011 | -0.012 | -0.004 | -0.038 | -0.001 | -0.007 | -0.019 | 0.001 | -0.01 | 0.018 | -0.009 | -0.01 | 0.011 | 0.007 | 0 | 0.018 | -0.001
11 | RPS9 (UniProt P46781) | -0.034 | 0.022 | -0.03 | -0.054 | -0.016 | -0.011 | 0.011 | 0.025 | -0.018 | -0.017 | -0.02 | 0.015 | 0.016 | 0.026 | -0.007 | -0.038 | -0.095 | -0.048 | 0.006 | 0.043
12 | RELN (UniProt P78509) | 0.012 | 0.004 | 0.014 | 0.025 | 0.001 | 0.033 | -0.015 | 0.042 | 0.058 | 0.002 | 0.011 | -0.237 (active) | 0.011 | -0.038 | -0.039 | -0.01 | 0 | -0.002 | 0.041 | 0.09
13 | RARS (UniProt P54136) | 0.037 | 0.029 | -0.023 | 0.023 | 0.043 | 0.029 | -0.025 | -0.005 | 0.005 | 0.008 | -0.001 | -0.003 | 0.062 | 0.048 | 0.033 | -0.019 | 0.015 | -0.003 | 0.06 | 0.033
14 | RAB27A (UniProt P51159) | -0.045 | 0.023 | -0.014 | 0.009 | -0.009 | -0.003 | -0.025 | -0.031 | -0.015 | -0.049 | -0.011 | -0.035 | 0.074 | 0.033 | -0.054 | -0.044 | 0.047 | -0.057 | 0.006 | -0.026
15 | RNASEL (UniProt Q05823) | 0.103 | -0.025 | -0.019 | -0.01 | 0.099 | 0.009 | -0.062 | -0.031 | 0.005 | 0.006 | -0.072 | -0.033 | 0.037 | -0.034 | 0 | -0.023 | 0.001 | 0.01 | 0.013 | 0.027
16 | RPL27 (UniProt P61353) | 0.002 | -0.02 | -0.04 | -0.033 | 0.011 | 0.011 | 0.03 | 0.052 | -0.014 | -0.014 | 0.037 | -0.014 | -0.025 | -0.018 | -0.01 | -0.067 | -0.051 | 0 | -0.01 | 0.014

Source: the supplement of paper PMC10849652
